This is an account of results in PubChem BioAssay (Tox21).

Assay [1] is described as follows: qHTS assay to identify small molecule antagonists of the estrogen related receptor (ERR) signaling pathway from Tox21 library - cell viability counter screen (AID 1224834). Also: nearly all actives have a fitted effect of over 30% in size. Also: potency is read from the fitted curve at half-maximal effect. The essentials:
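After 17.5 h of compound exposure at 37 C, ERR cells are incubated with CellTiter-Fluor for 30 min and fluorescence intensity serves as the viability measure.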

Assay [2] is described as follows: qHTS assay to identify small molecule antagonists of the constitutive androstane receptor (CAR) signaling pathway - cell viability counter screen (AID 1224837). Also: nearly all actives have a fitted effect of over 45% in size. The essentials:
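Counter screen run in HepG2-CYP2B6-hCAR cells: 4 hr settle, compound titration (15 concentrations) with 50 nM CITCO, 23 hr at 37 C/5% CO2, CellTiter-Fluor fluorescence.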
For orientation: qHTS replaces the single test concentration by a dilution series.

For assay [3], the target named is Nuclear receptor subfamily 1 group I member 3 (Homo sapiens) (UniProt Q14994). The experiment in a line: qHTS assay to identify small molecule antagonists of the constitutive androstane receptor (CAR) signaling pathway (AID 1224838).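 Also: HepG2 cells stably expressing hCAR with CYP2B6 luciferase reporter stimulated by CITCO; nearly all actives have a fitted effect of over 40% in size.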 The essentials: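 Cell line: HepG2 double-stable for hCAR and CYP2B6-2.2kb reporter. Agonist: CITCO, 50 nM final. Compounds: 15 concentrations, 24 h, 37 C. Detection: ONE-Glo luminescence.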

Assay [4] has the same target. The experiment in a line: qHTS assay to identify small molecule agonists of the constitutive androstane receptor (CAR) signaling pathway (AID 1224839). Also: nearly all actives have a fitted effect of over 15% in size. Also: potency is read from the fitted curve at half-maximal effect.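 As to activation: HepG2 cells stably carrying human CAR and a CYP2B6 luciferase reporter.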 The essentials:
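Readout: firefly luciferase luminescence via ONE-Glo. System: HepG2 double-stable for hCAR and CYP2B6-2.2kb. Conditions: 15-point compound titration, PK11195 at 0.75 uM final, 24 h incubation.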

Assay [5] is described as follows: qHTS assay to identify small molecule antagonists of the estrogen related receptor signaling pathway with the pleiotropic PPARgamma coactivator (PGC) from Tox21 10K library - cell viability counter screen (AID 1224840; active = well fitted cell-killing curve with a large enough effect in the repeat runs, not every such curve was filed as active; also: nearly all actives have a fitted effect of over 40% in size). The essentials:
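Following seeding of 2,000 PGC/ERR cells/well and 6 hours' incubation, test compounds were delivered in DMSO. The plates then sat 17.5 hours at 37 C before a fluorogenic live-cell protease reagent (CellTiter-Fluor) was read after 30 min.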

A short description of assay [6]: qHTS assay to identify small molecule antagonists of the estrogen related receptor signaling pathway with the pleiotropic PPARgamma coactivator (PGC) from Tox21 10K library (AID 1224841; call rule not given here; also: actives are mostly falling curves and most rising ones were filed inactive; nearly all actives have a fitted effect of over 50% in size). The essentials: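 qHTS antagonist format: PGC/ERR cells, 2k/well, compound in DMSO by pin transfer after 6 h attachment, 18 h treatment at 37 C, One-Glo luminescence read at 30 min.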

Assay [7] in a line: qHTS assay to identify small molecule agonists of the estrogen related receptor signaling pathway with the pleiotropic PPARgamma coactivator (PGC) from Tox21 10K library (AID 1224842). Also: nearly all actives have a fitted effect of over 15% in size. Also: potency is read from the fitted curve at half-maximal effect. In short, it runs like this: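 Luminescence from One-Glo (30 min, room temperature) measured after PGC/ERR cells had 18 h at 37 C with pinned compound (23 nL in DMSO). Cells had been seeded at 2,000 per well and pre-incubated 6 h.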

The target in assay [8] is Thyrotropin receptor (Homo sapiens) (UniProt P16473). The assay can be described thus: qHTS assay to identify small molecule agonists of the thyroid stimulating hormone receptor (TSHR) signaling pathway (AID 1224843; calls by dose curve; also: nearly all actives have a fitted effect of over 45% in size). In short, it runs like this:
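HEK293 cells stably bearing the thyrotropin receptor were plated at 800 cells/well and challenged with compound (30 min, RT). Accumulated cAMP was quantified via cAMP-d2 competing for cryptate-tagged antibody.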

Assay [9] can be described thus: qHTS assay to identify small molecule agonists of the hypoxia (HIF-1) signaling pathway - cell viability counter screen (AID 1224844; calls by dose curve; also: nearly all actives have a fitted effect of over 50% in size). In short, it runs like this: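 Cells (HRE-bla ME-180, 2,000 per well) sat 5 hrs at 37C, got compound for 17 hrs, were read for CCF4-AM FRET, and were finally lysed with CellTiter-Glo for a 30 min room-temperature luminescence read.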

Assay [10] in a line: qHTS assay to identify small molecule antagonists of the estrogen related receptor (ERR) signaling pathway from Tox21 library (AID 1224848). Also: nearly all actives have a fitted effect of over 50% in size. The essentials:
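Reading was by luminescence 30 min after ONE-Glo addition. Before that, ERR cells at 2,000 per well had rested 6 h at 37 C/5% CO2 and then received pin-tooled compounds in DMSO for 18 h at 37 C.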

Assay [11] in a line: qHTS assay to identify small molecule agonists of the estrogen related receptor (ERR) signaling pathway from Tox21 library (AID 1224849; calls by dose curve; also: nearly all actives have a fitted effect of over 15% in size). To be noted: ERR reporter cell line, ONE-Glo luciferase, 18 h. The essentials:
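Screening used an NTP-provided ERR luciferase cell line. Compounds in DMSO were added 6 h after seeding and left 18 h at 37 C before a 30 min ONE-Glo step and luminescence reading.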

Assay [12] can be described thus: qHTS RealTime-Glo MT Cell Viability Assay in HepG2 cells - 24 hour (AID 1224867). Also: nearly all actives have a fitted effect of over 50% in size. The essentials:
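Tox21 10K library screened in qHTS format on HepG2 cells carrying RealTime-Glo reagents. Compounds were added after a 5 h preincubation, and the luminescent signal from continuous culture was measured repeatedly during 40 h treatment.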

Assay [13] is described as follows: qHTS RealTime-Glo MT Cell Viability Assay in HEK293 cells - 32 hour (AID 1224868). Also: nearly all actives have a fitted effect of over 50% in size. Also: potency is read from the fitted curve at half-maximal effect. In short, it runs like this: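 Luminescence generated by NanoLuc from substrate produced by living HEK293 cells served as the viability signal. Each value reflects the reading at its stated time point during continuous 40 h compound exposure at 37 C.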
Assay [14] can be described thus: A CellTox Green Cytotoxicity Assay to monitor cytotoxicity in HEK293 cells - 0 hour (AID 1224869). Also: nearly all actives have a fitted effect of over 50% in size. In short, it runs like this: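 Fluorescence intensity, read at 0, 8, 16, 24, 32 and 40 h of compound treatment, reflected dye binding to DNA of dead HEK293 cells; compounds (23 nL, DMSO) were added 5 h after plating cells with reagent.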
A short description of assay [15]: qHTS RealTime-Glo MT Cell Viability Assay in HepG2 cells - 40 hour (AID 1224870). Also: nearly all actives have a fitted effect of over 50% in size. The essentials:
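Real-time viability: cells seeded at 600 per well together with NanoLuc and cell-permeant prosubstrate, compounds added after 5 h incubation. Luminescence tracked at 0, 8, 16, 24, 32 and 40 h of exposure.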

For assay [16], the target named is Luciferin 4-monooxygenase (Photinus pyralis) (UniProt P08659). The assay can be described thus: qHTS assay to identify small molecule inhibitors of firefly luciferase (AID 1224835). Also: nearly all actives have a fitted effect of over 25% in size. In short, it runs like this:
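Inhibition of purified Photinus luciferase is measured by luminescence. Substrate levels (D-luciferin, ATP) sit at their KM values. Each compound is tested in a concentration series.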

Assay [17] can be described thus: qHTS assay to identify small molecule agonists of H2AX (AID 1224845; active = well fitted activation curve with a large enough effect in the signal ratio in the repeat runs, not every such curve was filed as active; the % refers to the signal ratio). The essentials:
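Phospho-H2AX Ser139 measured by HTRF (ex 320 nm; em 665 and 620 nm) after 24 hr antibody incubation. Compounds, 15 concentrations, 0.76% DMSO, were applied to CHO-K1 cells for 3hr at 37C before lysis.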

A short description of assay [18]: qHTS assay to identify small molecule agonists of the hypoxia (HIF-1) signaling pathway (AID 1224846; active = well fitted activation curve with a large enough effect in the signal ratio in the repeat runs, not every such curve was filed as active; the % refers to the signal ratio). The essentials: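 A low-serum medium (0.5% dialyzed FBS) holding 2,000 HRE-bla ME-180 cells per well is preincubated for 5 hrs, dosed with compounds by pintool, and kept a further 17 hrs at 37C, 5% CO2 before CCF4-AM FRET detection of beta-lactamase.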
The nature of assay [19]: qHTS assay to identify small molecule agonists of H2AX - cell viability counter screen (AID 1224847; calls by dose curve;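 also: wild-type CHO-K1 cells; top concentration of the series differs between compounds; nearly all actives have a fitted effect of over 30% in size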). In short, it runs like this: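 For this counter screen, overnight-attached CHO-K1 cells received test compounds (15 concentrations, 0.76% DMSO final); 3 hr later at 37C, CellTiter-Glo reagent was added and luminescence recorded after 30 min at room temperature.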

Each structure is given as a SMILES string. Several values for one entry are separate records, joined by “and”; a condition that tells them apart may be missing. Equal entries are not always repeated. Unmarked numbers belong to inactive results. Results filed as inconclusive are left out. Activity calls are given as the source filed them. Unless noted, calls follow the shape of the dose curve; as a rule, active = well fitted curve in the direction sought with a large enough effect in the repeat runs; inconclusive = weak or mixed curves; inactive = no such curve, though single readings can be large; an effect the other way counts as inactive or inconclusive.
% is scaled to controls: 0 for no effect and ±100 for the full control effect.

Sequence of Thyrotropin receptor (Homo sapiens) (P16473 whole entry, looked up): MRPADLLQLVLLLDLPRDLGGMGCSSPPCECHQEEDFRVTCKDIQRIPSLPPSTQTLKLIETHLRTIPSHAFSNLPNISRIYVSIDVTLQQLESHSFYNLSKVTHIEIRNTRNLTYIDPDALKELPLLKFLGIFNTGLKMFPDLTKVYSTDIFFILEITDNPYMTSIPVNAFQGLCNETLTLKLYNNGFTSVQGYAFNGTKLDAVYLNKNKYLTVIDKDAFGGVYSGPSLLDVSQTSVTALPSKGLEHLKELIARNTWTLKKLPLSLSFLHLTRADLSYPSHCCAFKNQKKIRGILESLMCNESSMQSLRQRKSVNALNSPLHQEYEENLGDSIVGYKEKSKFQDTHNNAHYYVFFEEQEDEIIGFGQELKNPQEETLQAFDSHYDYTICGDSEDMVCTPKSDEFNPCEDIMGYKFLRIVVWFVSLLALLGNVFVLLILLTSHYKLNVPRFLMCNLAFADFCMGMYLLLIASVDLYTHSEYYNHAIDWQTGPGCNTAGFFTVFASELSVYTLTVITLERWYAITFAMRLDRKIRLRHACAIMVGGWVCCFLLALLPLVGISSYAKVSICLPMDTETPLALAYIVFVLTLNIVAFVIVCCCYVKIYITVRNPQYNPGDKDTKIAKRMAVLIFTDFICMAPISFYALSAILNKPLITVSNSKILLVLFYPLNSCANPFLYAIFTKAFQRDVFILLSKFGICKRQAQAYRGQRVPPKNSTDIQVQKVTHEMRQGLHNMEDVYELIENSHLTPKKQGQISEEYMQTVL
Sequence of Luciferin 4-monooxygenase (Photinus pyralis) (P08659 whole entry, looked up): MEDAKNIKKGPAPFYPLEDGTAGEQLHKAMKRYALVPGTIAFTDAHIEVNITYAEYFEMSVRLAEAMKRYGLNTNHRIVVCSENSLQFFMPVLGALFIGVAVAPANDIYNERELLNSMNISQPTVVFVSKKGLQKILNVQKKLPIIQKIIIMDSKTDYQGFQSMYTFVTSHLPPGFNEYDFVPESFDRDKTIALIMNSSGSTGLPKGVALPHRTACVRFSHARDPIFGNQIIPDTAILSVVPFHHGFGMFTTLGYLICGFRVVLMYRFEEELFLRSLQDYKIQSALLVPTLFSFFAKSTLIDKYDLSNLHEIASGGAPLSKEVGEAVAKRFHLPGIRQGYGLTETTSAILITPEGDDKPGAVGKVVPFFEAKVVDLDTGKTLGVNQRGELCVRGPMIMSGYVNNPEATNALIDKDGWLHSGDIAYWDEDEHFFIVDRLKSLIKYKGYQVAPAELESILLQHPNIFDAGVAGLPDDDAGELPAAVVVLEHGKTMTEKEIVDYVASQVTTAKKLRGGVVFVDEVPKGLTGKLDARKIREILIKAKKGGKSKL
Sequence of Nuclear receptor subfamily 1 group I member 3 (Homo sapiens) (Q14994 whole entry, looked up): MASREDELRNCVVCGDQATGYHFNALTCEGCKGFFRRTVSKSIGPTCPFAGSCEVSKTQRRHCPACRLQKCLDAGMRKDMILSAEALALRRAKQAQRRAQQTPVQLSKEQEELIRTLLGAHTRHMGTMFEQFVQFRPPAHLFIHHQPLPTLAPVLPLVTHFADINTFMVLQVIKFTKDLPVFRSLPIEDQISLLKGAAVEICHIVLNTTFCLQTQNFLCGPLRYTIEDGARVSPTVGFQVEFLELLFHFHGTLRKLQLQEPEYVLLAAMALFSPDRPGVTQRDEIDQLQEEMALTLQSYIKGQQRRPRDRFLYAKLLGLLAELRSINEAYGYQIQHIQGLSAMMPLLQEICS

For the molecule `Oc1ccc(/C=C/c2cc(O)cc(O)c2)cc1`, the Potency in assay [1] was 21.9 µM (active) and 21.7 µM (active) and 26.6 µM (active); in assay [4], 19.5 µM (active) and 21.7 µM (active) and 29.8 µM (active); in [7] it was 5.5 µM (active) and 4.86 µM (active) and 10.6 µM (active); in assay [13] it was 19.7 µM (active). Moreover, the Potency result in assay [2], in [3], in assay [5], in [6], in assay [9] and in [10] was “inactive” each time. For the same molecule, the Potency entry in assay [12] and in [15] was “inactive” in each case. Besides, the call in [8] and in assay [14] was inactive. The activity change, positive = activation was 132% (active) in assay [11] (at 42.5 µM (top of the series)); 0.861% (active) and 27.4% (active) in assay [11] (at 92.4 µM (top of the series)).
Consider `O=C(c1ccccc1)C(O)c1ccccc1` (stereo not given), for which the Potency result in assay [1], in assay [16], in [2], in assay [3], in assay [5] and in assay [9] was “inactive” throughout. Also, the Potency result in assay [12], in [13] and in assay [15] was “inactive” in each case. The call in assay [8], in assay [17], in assay [18], in assay [19] and in [14] was inactive.
Regarding `Cc1ccc(S(=O)(=O)NC(=O)NN2CCCCCC2)cc1`, the Potency result in assay [1], in assay [16], in assay [2], in [3], in [5] and in assay [6] was “inactive” each time. Besides, the Potency result in assay [7], in [9], in assay [10], in [12], in [13] and in assay [15] was “inactive” in each case. In addition, the molecule was called inactive in assay [8], in assay [17], in assay [19] and in [14]. Besides, the activity change, positive = activation is -3.23% in assay [11] (at 42.5 µM (top of the series)); -0.537% and -0.346% in [11] (at 92.4 µM (top of the series)).
As for `CNC[C@H](O)c1cccc(O)c1`, the Potency entry in assay [1], in assay [2], in [3], in [4], in [5] and in assay [9] was “inactive” throughout. In addition, the Potency entry in assay [10], in assay [12], in assay [13] and in assay [15] was “inactive” throughout. For the same molecule, the molecule was classed as inactive in assay [17], in assay [18], in assay [19] and in assay [14]. For the same molecule, the activity change, positive = activation is 5.4% in assay [11] (at 42.5 µM (top of the series)); -1.31% and 0.843% in assay [11] (at 92.4 µM (top of the series)).
With `CC(C)[C@@H]1CC[C@@H](C)C[C@H]1O`, the Potency result in [1], in assay [16], in [2], in [3], in assay [4] and in assay [5] was “inactive” throughout. Further, the Potency entry in [9], in [12], in [13] and in assay [15] was “inactive” in each case. The call in [8], in [17], in [18], in assay [19] and in assay [14] was inactive.
For the molecule `Cc1cn([C@H]2C[C@H](N=[N+]=[N-])[C@@H](CO)O2)c(=O)[nH]c1=O`, the Potency entry in [1], in assay [16], in [2], in assay [5], in [6] and in assay [7] was “inactive” throughout. Further, the Potency result in assay [9], in assay [10], in assay [12], in assay [13] and in assay [15] was “inactive” throughout. For the same molecule, the molecule was classed as inactive in assay [17], in assay [19] and in assay [14]. The activity change, positive = activation in assay [11] (at 42.5 µM (top of the series)) was 1.9%; in [11] (at 92.4 µM (top of the series)) it was 1.55% and -3.89%.
On to `O=C(O)/C=C\C(=O)O`, for which the Potency entry in [16], in [2], in assay [3], in [9], in [12] and in assay [13] was “inactive” in each case. Also, the Potency entry in [15] was “inactive”. The molecule was classed as inactive in assay [8], in assay [17], in assay [18], in [19] and in assay [14].
Regarding `O=C(O)CCCCCCCC(=O)O`, the Potency result in assay [1], in [16], in assay [2], in [3], in assay [4] and in assay [5] was “inactive” in each case. Besides, the Potency entry in assay [9], in assay [12], in [13] and in [15] was “inactive” in each case. Besides, the result in assay [8], in assay [17], in [19] and in assay [14] was inactive.
Consider `CCC1(c2ccccc2)C(=O)NCNC1=O`, for which the Potency entry in assay [1], in assay [16], in [2], in assay [3], in assay [4] and in assay [5] was “inactive” in each case. Also, the Potency entry in [9], in assay [12], in assay [13] and in assay [15] was “inactive” in each case. Further, the result in assay [8], in [17], in [19] and in assay [14] was inactive.
